# Source: PubChem BioAssay (NCATS)
# Inconclusive results are not listed. The source made the active and inactive calls. The call rests on the fitted dose curve; in most records, active means well fitted curve in the direction sought with a large enough effect in the signal ratio, with a control signal flat (not every such curve was filed as active); inconclusive means small, poorly fitted or top-dose-only effect, or effect the other way, or a change in a side signal; inactive means no such curve, though single readings can be large or run the other way; the % refers to the signal ratio.
# Molecular target: Peroxisome proliferator-activated receptor gamma (Homo sapiens) (UniProt P37231)
# Sequence (P37231 whole entry, looked up): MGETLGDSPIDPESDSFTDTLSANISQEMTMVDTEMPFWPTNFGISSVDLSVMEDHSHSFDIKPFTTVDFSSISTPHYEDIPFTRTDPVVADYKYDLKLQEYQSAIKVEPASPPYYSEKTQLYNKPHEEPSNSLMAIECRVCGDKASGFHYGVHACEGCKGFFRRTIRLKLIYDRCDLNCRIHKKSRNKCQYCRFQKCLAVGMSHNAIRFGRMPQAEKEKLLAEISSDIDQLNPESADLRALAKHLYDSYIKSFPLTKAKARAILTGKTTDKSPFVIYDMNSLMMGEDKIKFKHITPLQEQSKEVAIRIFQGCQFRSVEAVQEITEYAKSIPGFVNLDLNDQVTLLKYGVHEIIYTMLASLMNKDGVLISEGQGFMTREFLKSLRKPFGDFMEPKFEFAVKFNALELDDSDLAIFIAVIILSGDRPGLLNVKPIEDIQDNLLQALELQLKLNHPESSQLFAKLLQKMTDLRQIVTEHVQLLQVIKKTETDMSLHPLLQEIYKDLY
# Assay: qHTS assay for small molecule agonists of peroxisome proliferator-activated receptor gamma signaling (AID 588536)
# Conditions: HEK293 PPARg-UAS-bla, beta-lactamase ratio, 16 h, percent of rosiglitazone response, DMSO as zero; series mostly up to 76.7 µM; activation: at the top concentration
# Text: NIH Chemical Genomics Center [NCGC] U.S. Environmental Protection Agency [EPA] National Institutes of Environmental Health Sciences [NIEHS] National Toxicology Program [NTP] NCGC Assay Overview The Peroxisome proliferator-activated receptors (PPARs) are lipid-activated transcription factors of the nuclear receptor superfamily with three distinct subtypes namely PPAR alpha, PPAR delta (also called PPAR beta) and PPAR gamma. All these subtypes heterodimerizes with Retinoid X receptor (RXR) and these heterodimers regulate transcription of various genes. PPAR-gamma (glitazone receptor) agonists have been used in the treatment of type 2 diabetes and dyslipidaemia. It is involved in the regulation of glucose and lipid metabolism. PPAR-gamma activates certain genes like Paraoxonase 1 which is responsible for hydrolyzing organophosphates. PPAR-gamma agonists may also be therapeutically important in the treatment of coronary artery disease, obesity and cancer and atherosclerosis.
# NCGC Assay Protocol Summary Using a beta-lactamase reporter-gene under control of Peroxisome Proliferator-Activated-gamma (PPAR-gamma) response element, a cell-based assay [GeneBLAzer PPAR-gamma-UAS-bla assay developed by Invitrogen] was used to measure PPAR-gamma ligands signaling. GeneBLAzer PPAR-gamma-UAS-bla-HEK293 cells were used with assay medium containing 1% charcoal/dextran treated FBS. The assay was performed in clear bottom black Greiner 1536-well plates. Rosiglitazone was used in the screen as the positive control. Library compounds were measured for their ability to stimulate the reporter gene activity. Compounds were screened in a titration series in 1536-well format. The fluorescence intensity (405 nm excitation, 460/530 nm emission) was measured using an EnVision plate reader. Data was normalized relative to Rosiglitazone control (2 uM, 100%), and DMSO only wells (basal, 0%). Concentration-response titration points for each compound were fitted to the Hill equation yielding concentrations of half-maximal stimulation (EC50) and maximal response (efficacy) values. qHTS protocol for PPAR-gamma beta-lactamase assay in agonist mode [Step] [Parameter] [Value] [Description] 1. Reagent; 6 uL; 3000 cells/well 2. Incubation; 37 C for 6 - 6.5 hrs 3. Compounds; 23 nL; 0.59 nM to 92 uM 4. Controls (Rosiglitazone); 23 nL, - One column with dose response, start 19 uM, 1:3 dilutions in duplicates - Final concentrations of 2 uM and 0.5 uM in two columns 5. Incubation; 37 C for 16 hrs 6. Detection reagent; 1 uL of CCF4-dye 7. Incubation; RT for 2 hrs 8. Detection; Fluorescence; Envision plate reader
SMILES,activation,outcome
O=C1c2ccccc2C(=O)c2ccccc21,-1.01% (inactive),–
NCCc1ccc(O)cc1,3.45% (inactive),–
CCC(C)(C)c1ccc(O)cc1,–,inactive
C[C@]1(O)CC[C@H]2[C@@H]3CCC4=CC(=O)CC[C@]4(C)[C@@]3(F)[C@@H](O)C[C@@]21C,3.29% (inactive),–
CC(C)NC(C)C,-0.745% (inactive),–
O=C(O)CCCc1ccc(N(CCCl)CCCl)cc1,–,inactive
O=P1(N(CCCl)CCCl)NCCCO1 (stereo unspecified),–,inactive
Nc1ccc([As](=O)(O)O)cc1,-2.33% (inactive),–
C[C@]12CCC(=O)C=C1CC[C@@H]1[C@@H]2CC[C@]2(C)C(=O)CC[C@@H]12,–,inactive
COP(=S)(OC)SCN1C(=O)c2ccccc2C1=O,0.558% (inactive),–
COC(=O)C(c1ccccc1)C1CCCCN1 (stereo unspecified),-1.6% (inactive),–
CCOC(=O)CC(SP(=S)(OC)OC)C(=O)OCC (stereo unspecified),-1.8% (inactive),–
CC(C)c1cccc(C(C)C)c1O,1.32% (inactive),–
CCCC(C)(COC(N)=O)COC(N)=O,3.03% (inactive),–
Oc1ccc(Cl)cc1,3.06% (inactive),–
Nc1ccccc1,-0.301% (inactive),–
COP(=S)(OC)Oc1cc(Cl)c(Cl)cc1Cl,2.42% (inactive),–
COc1cc(OC)c(OC)cc1C=O,-0.398% (inactive),–
Nc1ccccc1C(=O)O,3.5% (inactive),–
CCOP(=S)(OCC)Oc1ccc2c(C)c(Cl)c(=O)oc2c1,13.3% (inactive),–
COP(=S)(OC)Oc1ccc(SC)c(C)c1,–,inactive
